For 21 compounds, growth inhibition results are on record in PubChem BioAssay (NCI).

Structures are written as SMILES. The panel holds about 79,000 compounds, 15% with a hit somewhere; the sample as a whole holds those more often. A number with no mark means an inactive call. Active and inactive are the calls of the source. Cut-off read from the data, not from the text of the source: active = growth inhibition above about 70%; inactive = the rest.

The nature of experiment [1]: NCI Yeast Anticancer Drug Screen. Data for the rad50 strain (AID 155).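 Note: 0% = growth of vehicle-only cultures of the same strain.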 The conditions noted are these: S. cerevisiae rad50 strain growth inhibition; at 50.0 µM; stronger effect = higher value. The gist of the method: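 Relative growth inhibition (compound vs vehicle) was measured in yeast with a defined repair-gene alteration.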
A short description of experiment [2]: NCI Yeast Anticancer Drug Screen. Data for the mec2-1 strain (AID 157). The conditions noted are these: S. cerevisiae mec2-1 strain, at 50.0 µM, stronger effect = higher value. The gist of the method:
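Growth inhibition is read against vehicle-treated controls after compound exposure of the mec2-1 yeast strain, which is defective in DNA damage repair or cell cycle control.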

Experiment [3] can be described thus: NCI Yeast Anticancer Drug Screen. Data for the sgs1 mgt1 strain (AID 161).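 Note: 0% = growth of cultures given vehicle only.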 The conditions noted are these: S. cerevisiae sgs1 mgt1 strain, at 50.0 µM, stronger effect = higher value. The essentials:
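This yeast growth screen uses a strain with defined DNA-repair lesions; compound-treated growth is compared with vehicle-treated growth.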

Experiment [4] is described as follows: NCI Yeast Anticancer Drug Screen. Data for the cln2 rad14 strain (AID 165).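 Note: 0% = growth equal to vehicle treated cultures.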 The conditions noted are these: S. cerevisiae cln2 rad14 strain, at 50.0 µM, stronger effect = higher value. The gist of the method: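 Growth inhibition, relative to vehicle-treated controls, is the read-out. The test organism is a yeast strain with defined genetic alterations, cln2 rad14.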

Experiment [5] in a line: NCI Yeast Anticancer Drug Screen. Data for the bub3 strain (AID 167). The conditions noted are these: S. cerevisiae bub3 mutant strain, at 50.0 µM, stronger effect = higher value. The essentials: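 Screening used yeast with an engineered genetic alteration affecting cell cycle control. Compound-exposed cultures were compared with vehicle cultures, and reduced growth was taken as inhibition.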

Experiment [6] can be described thus: NCI Yeast Anticancer Drug Screen. Data for the mlh1 rad18 strain (AID 175). The conditions noted are these: S. cerevisiae mlh1 rad18 strain growth inhibition; at 50.0 µM; stronger effect = higher value. The essentials:
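Cells of a genetically altered yeast strain, deficient in DNA damage repair, were treated with compound. Their growth was then compared with that of vehicle-treated cultures to give inhibition.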

In the case of `Cc1nc2ccccc2c(=O)n1-c1ccccc1Cl`, the growth inhibition in experiment [1] is 7.15%; in experiment [2], -4.65%; in experiment [3], -6.75%; in experiment [4], 12.9%; in experiment [5], 15.9%; in experiment [6], 9.8%.
With `O=[As](O)(O)Cc1ccccc1`, the growth inhibition in experiment [1] was 3.75%; in experiment [2] it was 2.45%; in experiment [3], -9.6%; in experiment [4], -16.6%; in experiment [5], -2.55%; in experiment [6], -22.8%.
Consider `NC(=O)c1cc(N(CCBr)CCBr)c([N+](=O)[O-])cc1[N+](=O)[O-]`, for which the growth inhibition was 17.6% in experiment [1]; 1.25% in experiment [2]; 17.6% in experiment [3]; 14.2% in experiment [4]; 16.9% in experiment [5]; 9.3% in experiment [6].
In the case of `CCN(CC)/C(=C\Cl)Nc1ccccn1`, the growth inhibition was -0.9% in experiment [1]; -4% in experiment [2]; -0.7% in experiment [3]; 3.35% in experiment [4]; 6.55% in experiment [5]; -2.45% in experiment [6].
As to `O=C(NCCO)c1cc([N+](=O)[O-])cc([N+](=O)[O-])c1`, the growth inhibition is -37.9% in experiment [1]; -4.25% in experiment [2]; -1.25% in experiment [3]; -25.9% in experiment [4]; -11.7% in experiment [5]; 3.4% in experiment [6].
As to `CNCCc1ccccc1`, the growth inhibition in experiment [1] was 26%; in experiment [2], 6.05%; in experiment [3], 14.3%; in experiment [4] it was 14.6%; in experiment [5] it was -33.8%; in experiment [6] it was -3.05%.
Take `Cc1ccc2c(c1)C(=S)N1CSCC1c1nncn1-2` (stereo unspecified): the growth inhibition in experiment [1] is 30.6%; in experiment [2], 30%; in experiment [3], 28.9%; in experiment [4], 20.9%; in experiment [5], 13.4%; in experiment [6], 35.8%.
Regarding `CC(C)N(C(C)C)P(OCCC#N)OC1CC(n2cnc3c(=O)[nH]cnc32)OC1COC(=O)NCCCCCCNC(=O)OC(C)(C)c1ccc(-c2ccccc2)cc1` (stereo unspecified), the growth inhibition in experiment [1] is -11.2%; in experiment [2] it was -26.4%; in experiment [3], -27%; in experiment [4] it was 10%; in experiment [5], 12.8%; in experiment [6], -18.4%.
Turning to `O=[As](O)(O)c1ccc(N=Nc2ccc([As](=O)(O)O)cc2)cc1`, the growth inhibition in experiment [1] was -0.35%; in experiment [2], 11.1%; in experiment [3], -15.9%; in experiment [4] it was 6.8%; in experiment [5] it was -22.5%; in experiment [6], -16.6%.
Consider `COc1cc(C=C2C(=O)NC(=O)NC2=O)ccc1O`, for which the growth inhibition in experiment [1] is 1.85%; in experiment [2], -23.4%; in experiment [3], 5.05%; in experiment [4], 4.3%; in experiment [5] it was -2%; in experiment [6], 6.35%.
Turning to `NC(N)=Nc1nn[nH]n1`, the growth inhibition in experiment [1] is 3.25%; in experiment [2] it was -8.25%; in experiment [3] it was -13.7%; in experiment [4], -0.85%; in experiment [5], 0.35%; in experiment [6], -5.6%.
For the compound `CN(C)C(=S)Oc1ccc(Cl)cc1S(=O)(=O)F`, the growth inhibition in experiment [1] was 53.6%; in experiment [2], 14.2%; in experiment [3] it was 32.4%; in experiment [4], 20.4%; in experiment [5], -6.7%; in experiment [6] it was 9.6%.
For the compound `CCCC[As](=O)(O)CC(C)C`, the growth inhibition in experiment [1] is -3.2%; in experiment [2], -1.75%; in experiment [3], -7.4%; in experiment [4], 4.9%; in experiment [5], -14.2%; in experiment [6], 1.2%.
As for `N#Cc1ccc(Cl)cc1`, the growth inhibition in experiment [1] was 9.65%; in experiment [2], -21.7%; in experiment [3], 6.25%; in experiment [4], -2.6%; in experiment [5], -4.7%; in experiment [6] it was 7.9%.
Consider `O=C(O)C1CCCN1[N+](=O)[O-]` (stereo unspecified), for which the growth inhibition is -21.7% in experiment [1]; -5.95% in experiment [2]; -5.15% in experiment [3]; -12.9% in experiment [4]; -5.55% in experiment [5]; -8.15% in experiment [6].
In the case of `O=c1cc([N+](=O)[O-])n(O)cc1[N+](=O)[O-]`, the growth inhibition is 31.1% in experiment [1]; 12.6% in experiment [2]; 32.5% in experiment [3]; 21.2% in experiment [4]; -4.1% in experiment [5]; 44.5% in experiment [6].
For the compound `COc1ccc2c(c1O)C1=CC(=O)CC[C@]13CCN(C)[C@H]3C2`, the growth inhibition in experiment [1] is -14.1%; in experiment [2] it was -38.3%; in experiment [3], -14.2%; in experiment [4] it was 6.15%; in experiment [5], -15.2%; in experiment [6], -10.2%.
Turning to `Nc1ccc(CCC(=O)Nc2ccc(S(=O)(=O)F)cc2)c(Cl)c1`, the growth inhibition in experiment [1] is 82.9% (active); in experiment [2], 84% (active); in experiment [3], 85.3% (active); in experiment [4], 92% (active); in experiment [5], 92% (active); in experiment [6], 96.5% (active).
Consider `CN(CCC#N)c1ccc(C=C(C#N)C#N)cc1`, for which the growth inhibition in experiment [1] was 7.25%; in experiment [2], 11.3%; in experiment [3], 7.65%; in experiment [4], 8.05%; in experiment [5], 24.7%; in experiment [6], 5.65%.
In the case of `Oc1ccc(Nc2ncnc3nc[nH]c23)cc1CN(CCCl)CCCl`, the growth inhibition in experiment [1] was -5.85%; in experiment [2], -5.8%; in experiment [3], 3.95%; in experiment [4], -45.4%; in experiment [5], -15.5%; in experiment [6], 3.65%.
For `CC(=O)C1=C(O)C2C3c4c[nH]c5cccc(c45)CC3C(C)(C)N2C1=O` (stereo unspecified), the growth inhibition in experiment [1] was 22.6%; in experiment [2], -11%; in experiment [3], 23.9%; in experiment [4], -12.8%; in experiment [5] it was 15%; in experiment [6] it was 21.8%.
